Screens: PubChem BioAssay, National Center for Advancing Translational Sciences (NCATS)
The list is not random: actives were taken first. Their share in the collection is about 3%.
TSG101-PTAP inh: blocks PTAP/TSG101 interaction to inhibit HIV-1 budding. 340,000 tested, under 10 active. Potency, µM (doses to about 115 µM), for the others: at the highest dose activity change, negative = inhibition, most hits filed as inhibitors. Fluorescence polarization, FITC-PTAP peptide / Tsg101 binding; active = well fitted inhibition curve with a large enough effect in the main read-out, with a control signal flat, not every such curve was filed as active; inconclusive = small, poorly fitted or top-dose-only effect, or effect the other way, or a change in a side signal; inactive = no such curve, though single readings can be large or run the other way; note: potency is the fitted concentration of half-maximal effect; % of control where 0% means no effect
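Steps: Tsg101 binding domain dispensed (10 uM final), compounds pinned in DMSO, FITC-labeled PTAP-motif peptide added (50 nM final); after 20 min binding at room temperature, polarization measured.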
PLK1 PBD inh: PLK1 (human) polo-box domain binding inhibition | Potency, µM, for inactives: max response, negative = inhibition, hits mostly inhibitors | Plk1 PBD binding of FITC phosphopeptide, fluorescence polarization | 360,000 compounds, 2.8% hits; note: potency is the fitted concentration of half-maximal effect; series mostly up to about 57 µM; % is set by controls: 0 for no effect and ±100 for the full control effect; nearly all actives have a fitted effect of over 65% in size
Target sequence (P53350 whole entry, looked up, the tested form may be a part): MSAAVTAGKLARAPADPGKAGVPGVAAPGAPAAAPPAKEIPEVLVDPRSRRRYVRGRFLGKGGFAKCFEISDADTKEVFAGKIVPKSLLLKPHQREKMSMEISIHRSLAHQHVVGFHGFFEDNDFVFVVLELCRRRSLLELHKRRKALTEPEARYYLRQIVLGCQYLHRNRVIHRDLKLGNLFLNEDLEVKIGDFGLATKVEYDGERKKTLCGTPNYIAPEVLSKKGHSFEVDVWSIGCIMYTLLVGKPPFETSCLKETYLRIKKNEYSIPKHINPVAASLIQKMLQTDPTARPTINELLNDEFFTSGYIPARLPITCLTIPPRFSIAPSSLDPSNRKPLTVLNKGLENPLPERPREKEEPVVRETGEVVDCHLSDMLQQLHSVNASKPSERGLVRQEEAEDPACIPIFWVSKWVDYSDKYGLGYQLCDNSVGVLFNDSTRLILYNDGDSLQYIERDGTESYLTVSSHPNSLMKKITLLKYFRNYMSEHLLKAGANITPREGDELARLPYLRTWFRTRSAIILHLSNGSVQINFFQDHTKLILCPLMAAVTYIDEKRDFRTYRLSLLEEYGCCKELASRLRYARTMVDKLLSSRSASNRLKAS
VDR inh: inhibitors of human vitamin D receptor; VDR-SRC2-3 peptide fluorescence polarization, 2 h; P11473; 400,000 compounds, 0.93% hits; Potency, µM, inactives show max response, negative = inhibition, hits mostly inhibitors; note: potency is the fitted concentration of half-maximal effect; % is set by controls: 0 for no effect and ±100 for the full control effect
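After 23 nl compound addition and a short centrifugation, plates sat for 2 hours at ambient temperature; polarization of fluorescence then indicated loss of VDR binding to peptide SRC2-3.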
USP1-UAF1 inh: blocks the human USP1/UAF1 deubiquitinase complex | O94782 | recombinant USP1/UAF1, Ub-Rhodamine cleavage fluorescence | Potency, µM (highest dose often 57.1 µM), inactives show at the highest dose activity change, negative = inhibition, hits mostly inhibitors | 390,000 compounds, 0.23% hits | AID 743255; note: potency is the fitted concentration of half-maximal effect; % is set by controls: 0 for no effect and ±100 for the full control effect; nearly all actives have a fitted effect of over 60% in size
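USP1/UAF1 complex (1 nM) preincubated 15 min at room temperature with compound, then Ub-Rho substrate (150 nM final) added. Kinetic fluorescence at 480/540 nm over 6 reads at 60 s intervals; 50 mM HEPES pH 7.8, 0.5 mM EDTA, 0.1 mg/ml BSA, 1 mM TCEP, 0.01% Tween-20.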
GCN5L2 inh-1: blocks human GCN5L2 histone acetyltransferase | Q92830 | GCN5L2 HAT assay, ThioGlo1 CoA-SH fluorescence | Potency, µM (top dose mostly 58.9 µM), without a hit: at the highest dose activity change, negative = inhibition, hits mostly inhibitors | 390,000 compounds, 0.21% hits; note: potency is the fitted concentration of half-maximal effect; % is set by controls: 0 for no effect and ±100 for the full control effect
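Enzyme at 20nM final was mixed with library compounds for 15 min at room temperature. Peptide H3(1-25) at 75uM, acetyl-CoA at 70uM and ThioGlo1 at 50uM were then added. Plates were read immediately and after 20 min (Ex340nm/Em540nm).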
GCN5L2 inh-2: human KAT2A HAT inhibition, hit confirmation; GCN5L2 HAT, ThioGlo1 CoA fluorescence, 20 min; Potency, µM, actives largely listed as inhibitors; 140 compounds, 70% hits; shares compounds with GCN5L2 inh-1
USP1 UbRho: blocks human USP1/UAF1 cleavage of Ub-Rhodamine; shares compounds with VDR inh; Ub-Rhodamine cleavage, fluorescence kinetic read; Potency, µM (doses to about 56.8 µM), without a hit: at the highest dose activity change, negative = inhibition, most hits filed as inhibitors; 50 compounds, 50% hits
VDR inh confirm: inhibits human vitamin D receptor, primary hit validation; AID 602199; VDR-coactivator inhibition assay, qHTS confirmation; Potency, µM, most hits filed as inhibitors; 840 compounds, 89% hits; shares compounds with VDR inh; note: potency is the fitted concentration of half-maximal effect
VDR FP: VDR (human) coactivator binding inhibition, fluorescein polarization | shares compounds with VDR inh | VDR-coactivator binding, fluorescein fluorescence polarization | Potency, µM (highest dose often 57.1 µM), without a hit: top-dose activity change, negative = inhibition, most hits filed as inhibitors | 840 compounds, 48% hits; note: potency is the fitted concentration of half-maximal effect
VDR bla reporter: inhibits human VDR in beta-lactamase reporter cells; shares compounds with VDR inh; VDR beta-lactamase reporter cells, FRET ratio; cells co-treated with VDR agonist LG190178; Potency, µM (doses to about 46.1 µM), without a hit: at the highest dose activity change, negative = inhibition, usual class: inhibitors; 840 compounds, 23% hits; AID 602202; note: potency is the fitted concentration of half-maximal effect; % is set by controls: 0 for no effect and ±100 for the full control effect
VDR viability: cell toxicity, VDR inhibitor hit counter-screen | AID 602204 | cytotoxicity counter-screen, cell viability, qHTS | shares compounds with VDR inh | 840 compounds, 18% hits | Potency, µM (titrated, usually from 48.3 µM), inactives show top-dose activity change, negative = cytotoxicity, actives largely listed as cytotoxic;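 note: potency is the fitted concentration of half-maximal effect; plate controls were DMSO for no effect and high-concentration cycloheximide for full effect; nearly all actives have a fitted effect of over 75% in size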
* marks the source's active call; other numbers are inactive results; [ ] = another dose, or the depositor's remark. Unless noted, calls come from the whole dose curve; as a rule, active = well fitted curve in the direction sought with a large enough effect; inconclusive = small, poorly fitted or top-dose-only effect, or another doubt; inactive = no such curve, though single readings can be large; an effect the other way counts as inactive or inconclusive.

Results for Nc1c(N2CCCC2)cc(Cl)c2nonc12 ?
TSG101-PTAP inh: -6%; PLK1 PBD inh: 21µM*; VDR inh: inconclusive; USP1-UAF1 inh: 16µM*; GCN5L2 inh-1: -12%; VDR inh confirm: 5*; VDR FP: 2.8µM*; VDR bla reporter: 3%; VDR viability: 7%

What do the screens show for `COc1cccc2c1C(=O)c1c(O)c3c(c(O)c1C2=O)C[C@](O)(C(C)=O)C[C@H]3O[C@@H]1C[C@H](N)[C@H](O)[C@H](C)O1`?
VDR inh: 4%; GCN5L2 inh-1: -10%[21.4 µM]; USP1 UbRho: 18µM*

What do the screens show for `CCOc1ccc(/C=C/c2nc(C#N)c(NC(C)CC)o2)cc1` (stereo unspecified)?
VDR inh: 3%; USP1-UAF1 inh: -6%; GCN5L2 inh-1: -5%

How did C/C(CC(=O)Nc1ccc([N+](=O)[O-])cc1)=N\NC(=O)c1ccccc1O do in these assays?
TSG101-PTAP inh: -9%; PLK1 PBD inh: -1%; VDR inh: -5%; USP1-UAF1 inh: -23%; GCN5L2 inh-1: -13%

How did O=C(Cc1ccccc1Cl)NC1(O)C(=O)c2ccccc2C1=O do in these assays?
TSG101-PTAP inh: 0%; PLK1 PBD inh: -23%; VDR inh: 50µM*; USP1-UAF1 inh: inconclusive; GCN5L2 inh-1: 0%; VDR inh confirm: 11*; VDR FP: -17%; VDR bla reporter: 8%; VDR viability: 4%

What do the screens show for `O=C(Oc1ccccc1/C=C\C(=O)c1cc2ccccc2o1)c1ccccc1`?
TSG101-PTAP inh: 0%; PLK1 PBD inh: -11%; VDR inh: inconclusive; USP1-UAF1 inh: -25%; GCN5L2 inh-1: -5%; VDR inh confirm: 4*; VDR FP: inconclusive; VDR bla reporter: inconclusive; VDR viability: -11%

How did CCc1ccc(-n2nc(C)c3c(C)cc(=O)n(CC(=O)Nc4cc(Cl)ccc4OC)c32)cc1 do in these assays?
VDR inh: 11%; USP1-UAF1 inh: -13%; GCN5L2 inh-1: 2%

How did O=C(/C=C/c1ccccc1)Nc1cccc(S(=O)(=O)Nc2ccccc2F)c1 do in these assays?
TSG101-PTAP inh: -5%; PLK1 PBD inh: 1.2µM*; VDR inh: 11µM*; USP1-UAF1 inh: -8%; GCN5L2 inh-1: inconclusive; GCN5L2 inh-2: inconclusive; VDR inh confirm: 4.2*; VDR FP: inconclusive; VDR bla reporter: 18%; VDR viability: inconclusive

Results for O=C(COc1ccccc1/C=C\c1[nH]c(=O)[nH]c(=O)c1[N+](=O)[O-])Nc1ccccc1 ?
TSG101-PTAP inh: -4%; PLK1 PBD inh: -12%; VDR inh: 20µM*; USP1-UAF1 inh: -25%; GCN5L2 inh-1: -11%; VDR inh confirm: 4.2*; VDR FP: inconclusive; VDR bla reporter: 0%; VDR viability: inconclusive

Results for O=C(Nc1ccccc1)Nc1cccc(C(F)(F)F)c1 ?
TSG101-PTAP inh: -3%; PLK1 PBD inh: -6%; VDR inh: 9%; USP1-UAF1 inh: -16%; GCN5L2 inh-1: -8%

How did CCOn1c(=O)c(-c2ccc(C)cc2)[n+]([O-])c2ccccc21 do in these assays?
TSG101-PTAP inh: 0%; PLK1 PBD inh: 6%; VDR inh: 14%; USP1-UAF1 inh: -15%; GCN5L2 inh-1: -1%

Results for O=C1/C(=C/C=C/c2ccco2)SC(=S)N1NS(=O)(=O)c1ccccc1 ?
TSG101-PTAP inh: -1%; PLK1 PBD inh: 11µM*; VDR inh: -19%; USP1-UAF1 inh: inconclusive; GCN5L2 inh-1: 20µM*

Results for COc1ccc(CCNc2nc(SCc3cccc(Cl)c3)nc3ccccc23)cc1OC ?
VDR inh: 12%; USP1-UAF1 inh: inconclusive; GCN5L2 inh-1: -1%

How did O=S1(=O)CC(N2CCN(c3ncccn3)CC2)CN1Cc1ccc(F)cc1 (stereo unspecified) do in these assays?
PLK1 PBD inh: -15%

What do the screens show for `O=C(O)c1cccc2c1C(=O)c1ccc(-c3ccc(F)cc3OCc3ccccc3)cc1S2(=O)=O`?
TSG101-PTAP inh: 0%; PLK1 PBD inh: 21µM*; VDR inh: -8%; USP1-UAF1 inh: -19%; GCN5L2 inh-1: 22µM*; GCN5L2 inh-2: inconclusive

What do the screens show for `CC(=O)Nc1cccc(C(=O)/C=C/c2ccc(Br)cc2)c1`?
TSG101-PTAP inh: 0%; PLK1 PBD inh: -27%; VDR inh: 25µM*; USP1-UAF1 inh: -15%; GCN5L2 inh-1: 0%; VDR inh confirm: 7.1*; VDR FP: 8.9µM*; VDR bla reporter: inconclusive; VDR viability: -19%

What do the screens show for `CCC(CC)C(=O)Nc1cccc(-c2nc3cccnc3s2)c1C`?
VDR inh: 8%; USP1-UAF1 inh: -11%; GCN5L2 inh-1: -7%

How did Cc1cccc(N2CCN(C(=O)c3cn(C4CCCCC4)c(=O)c4c3c3ccccc3n4C)CC2)c1C do in these assays?
VDR inh: 2%; USP1-UAF1 inh: -22%; GCN5L2 inh-1: -14%

How did O=C(Nc1cccc(S(=O)(=O)Nc2ccccc2F)c1)c1ccc2ccccc2n1 do in these assays?
TSG101-PTAP inh: -1%; PLK1 PBD inh: 1.9µM*; VDR inh: 16µM*; USP1-UAF1 inh: -20%; GCN5L2 inh-1: inconclusive; VDR inh confirm: 3.8*; VDR FP: inconclusive; VDR bla reporter: -19%; VDR viability: -38%
